Experimental data: ChEMBL document CHEMBL3988442, “University of Dundee, Small-Polar-MMV Screening Library” (2021)
For part of these data: Entries with a potency or affinity are not part of this list.

Assays:
Set-up in all cases: scale not given: direction of the effect not stated beside the values
[1] = target: Protein translocase subunit SecA (Escherichia coli (strain K12)) (UniProt P10408); assay: Assay to Identify E. coli SecA ATPase Inhibitors; type: functional; settings: 30 µM
[2] = target: T1, Ubiquitin-activating enzyme e1, putative (Leishmania donovani (strain BPK282A1)) (UniProt E9BSI1); assay: Leishmania donovani Ubiquitin Activating Enzyme (LdE1); type: functional; settings: 30 µM
T1 sequence (whole entry): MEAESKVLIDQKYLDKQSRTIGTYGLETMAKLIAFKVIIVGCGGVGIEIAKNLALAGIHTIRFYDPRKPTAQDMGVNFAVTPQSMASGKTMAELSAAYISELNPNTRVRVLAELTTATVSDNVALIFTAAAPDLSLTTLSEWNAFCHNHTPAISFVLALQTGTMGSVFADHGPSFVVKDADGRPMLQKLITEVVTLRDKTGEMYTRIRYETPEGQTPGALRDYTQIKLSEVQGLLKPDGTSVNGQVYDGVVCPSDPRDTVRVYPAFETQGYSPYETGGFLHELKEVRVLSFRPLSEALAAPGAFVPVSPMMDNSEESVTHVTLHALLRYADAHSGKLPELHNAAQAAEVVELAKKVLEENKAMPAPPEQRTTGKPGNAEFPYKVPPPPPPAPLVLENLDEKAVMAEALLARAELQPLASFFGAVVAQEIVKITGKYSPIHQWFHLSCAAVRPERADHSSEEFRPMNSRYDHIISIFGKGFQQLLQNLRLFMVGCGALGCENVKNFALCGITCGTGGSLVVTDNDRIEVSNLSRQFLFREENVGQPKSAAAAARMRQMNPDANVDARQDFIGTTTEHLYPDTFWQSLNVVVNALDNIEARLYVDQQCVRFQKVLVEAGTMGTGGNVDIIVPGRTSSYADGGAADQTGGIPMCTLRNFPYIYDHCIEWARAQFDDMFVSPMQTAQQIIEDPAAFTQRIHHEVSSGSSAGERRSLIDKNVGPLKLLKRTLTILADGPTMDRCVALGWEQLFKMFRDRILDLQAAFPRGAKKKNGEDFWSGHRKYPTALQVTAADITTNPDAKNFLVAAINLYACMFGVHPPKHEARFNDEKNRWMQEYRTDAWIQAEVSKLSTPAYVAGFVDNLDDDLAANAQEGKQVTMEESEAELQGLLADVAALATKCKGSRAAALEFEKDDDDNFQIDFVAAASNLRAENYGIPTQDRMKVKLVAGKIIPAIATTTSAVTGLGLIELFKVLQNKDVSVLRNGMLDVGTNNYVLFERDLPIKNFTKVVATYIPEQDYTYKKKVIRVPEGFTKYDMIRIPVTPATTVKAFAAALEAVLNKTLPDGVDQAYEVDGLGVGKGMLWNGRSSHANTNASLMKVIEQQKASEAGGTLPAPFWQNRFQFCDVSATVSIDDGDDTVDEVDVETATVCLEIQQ

[3] = target: Sialic acid-binding Ig-like lectin 9 (Homo sapiens) (UniProt Q9Y336); assay: Hs-Siglec9 ALPHAscreen SOP 20170721; settings: 10 µM
Trypanosoma cruzi = assay: Trypanosoma cruzi phosphomannomutase and mannose-1-phosphate guanylyltransferase assay; type: functional; settings: 10 µM
[4] = target: T2, Arginase-2, mitochondrial (Homo sapiens) (UniProt P78540); assay: in vitro enzyme assay to detect the production of urea directly proportional to the activity of Arginase II; type: functional; settings: 33.3 µM; further: in the data most compounds retested in dose-response had high values
T2 sequence (whole entry): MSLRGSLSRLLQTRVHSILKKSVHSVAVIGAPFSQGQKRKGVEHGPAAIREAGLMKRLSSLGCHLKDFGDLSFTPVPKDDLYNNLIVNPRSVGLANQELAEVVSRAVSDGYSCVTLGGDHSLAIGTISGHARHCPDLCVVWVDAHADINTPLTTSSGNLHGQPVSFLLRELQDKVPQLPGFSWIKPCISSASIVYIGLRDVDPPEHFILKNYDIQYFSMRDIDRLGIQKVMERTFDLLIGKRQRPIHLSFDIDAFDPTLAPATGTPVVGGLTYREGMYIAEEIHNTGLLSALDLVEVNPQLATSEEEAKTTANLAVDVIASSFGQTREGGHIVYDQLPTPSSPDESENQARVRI

[5] = target: T3, Proteasome subunit beta (Trypanosoma cruzi) (UniProt O96673); assay: Trypanosoma cruzi proteasome chymotrypsin-like activity (TcProtChymo) assay.; further: in the data most compounds retested in dose-response had high values; type: functional; settings: 9.37 µM
T3 sequence (whole entry): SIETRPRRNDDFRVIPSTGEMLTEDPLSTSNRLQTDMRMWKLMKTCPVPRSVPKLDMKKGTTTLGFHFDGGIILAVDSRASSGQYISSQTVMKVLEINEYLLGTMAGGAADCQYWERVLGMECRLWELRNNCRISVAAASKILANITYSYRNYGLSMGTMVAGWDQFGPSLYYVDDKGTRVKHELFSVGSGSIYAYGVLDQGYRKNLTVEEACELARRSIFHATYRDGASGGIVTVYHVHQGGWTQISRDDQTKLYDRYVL

Homo sapiens = species: Homo sapiens; assay: To identify inhibition of the IFN signalling (Jak-Stat) pathway via expression of an eGFP reporter gene under the control of an IFN-stimulated response element (ISRE) containing MxA promoter.; type: functional; settings: 30 µM
[6] = target: T4, Tyrosyl-tRNA synthetase, putative (Trypanosoma cruzi (strain CL Brener)) (UniProt Q4DSP6); assay: Trypanosoma cruzi tyrosyl tRNA synthetase (TcYRS) _High Tyrosine SOP; type: functional; settings: 30 µM; further: in the data most compounds retested in dose-response had high values
T4 sequence (whole entry): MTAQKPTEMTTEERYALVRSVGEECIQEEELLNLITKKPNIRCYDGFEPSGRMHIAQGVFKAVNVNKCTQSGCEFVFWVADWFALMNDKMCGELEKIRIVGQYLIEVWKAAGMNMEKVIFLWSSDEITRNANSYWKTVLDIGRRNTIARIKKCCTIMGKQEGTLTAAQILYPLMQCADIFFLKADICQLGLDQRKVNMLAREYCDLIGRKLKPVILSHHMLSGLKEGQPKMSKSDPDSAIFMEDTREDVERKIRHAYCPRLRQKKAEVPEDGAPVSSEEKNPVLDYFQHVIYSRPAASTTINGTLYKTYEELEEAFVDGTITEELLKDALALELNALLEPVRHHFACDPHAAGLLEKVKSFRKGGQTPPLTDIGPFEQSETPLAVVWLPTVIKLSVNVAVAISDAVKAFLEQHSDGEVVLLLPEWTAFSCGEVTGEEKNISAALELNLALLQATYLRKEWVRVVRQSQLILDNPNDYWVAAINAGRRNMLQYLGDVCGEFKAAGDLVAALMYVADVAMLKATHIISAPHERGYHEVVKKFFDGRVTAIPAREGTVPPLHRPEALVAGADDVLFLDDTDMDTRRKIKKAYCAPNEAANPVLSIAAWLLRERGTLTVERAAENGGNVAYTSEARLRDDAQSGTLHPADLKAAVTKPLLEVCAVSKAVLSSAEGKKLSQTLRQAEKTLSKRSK

[7] = target: T4, Tyrosyl-tRNA synthetase, putative (Trypanosoma cruzi (strain CL Brener)); assay: Trypanosoma cruzi tyrosyl tRNA synthetase (TcYRS) SOP; type: functional; settings: 30 µM
[8] = target: Chromo domain-containing protein 1 (Saccharomyces cerevisiae (strain ATCC 204508 / S288c) (Baker's yeast)) (UniProt P32657); assay: ScCHD-1 Enzyme Inhibition Assay; type: functional; settings: 30 µM; further: in the data most compounds retested in dose-response had high values
Chromo domain-containing protein 1 (Saccharomyces cerevisiae (strain ATCC 204508 / S288c) (Baker's yeast)), sequence (P32657 whole entry, the tested form may be a part): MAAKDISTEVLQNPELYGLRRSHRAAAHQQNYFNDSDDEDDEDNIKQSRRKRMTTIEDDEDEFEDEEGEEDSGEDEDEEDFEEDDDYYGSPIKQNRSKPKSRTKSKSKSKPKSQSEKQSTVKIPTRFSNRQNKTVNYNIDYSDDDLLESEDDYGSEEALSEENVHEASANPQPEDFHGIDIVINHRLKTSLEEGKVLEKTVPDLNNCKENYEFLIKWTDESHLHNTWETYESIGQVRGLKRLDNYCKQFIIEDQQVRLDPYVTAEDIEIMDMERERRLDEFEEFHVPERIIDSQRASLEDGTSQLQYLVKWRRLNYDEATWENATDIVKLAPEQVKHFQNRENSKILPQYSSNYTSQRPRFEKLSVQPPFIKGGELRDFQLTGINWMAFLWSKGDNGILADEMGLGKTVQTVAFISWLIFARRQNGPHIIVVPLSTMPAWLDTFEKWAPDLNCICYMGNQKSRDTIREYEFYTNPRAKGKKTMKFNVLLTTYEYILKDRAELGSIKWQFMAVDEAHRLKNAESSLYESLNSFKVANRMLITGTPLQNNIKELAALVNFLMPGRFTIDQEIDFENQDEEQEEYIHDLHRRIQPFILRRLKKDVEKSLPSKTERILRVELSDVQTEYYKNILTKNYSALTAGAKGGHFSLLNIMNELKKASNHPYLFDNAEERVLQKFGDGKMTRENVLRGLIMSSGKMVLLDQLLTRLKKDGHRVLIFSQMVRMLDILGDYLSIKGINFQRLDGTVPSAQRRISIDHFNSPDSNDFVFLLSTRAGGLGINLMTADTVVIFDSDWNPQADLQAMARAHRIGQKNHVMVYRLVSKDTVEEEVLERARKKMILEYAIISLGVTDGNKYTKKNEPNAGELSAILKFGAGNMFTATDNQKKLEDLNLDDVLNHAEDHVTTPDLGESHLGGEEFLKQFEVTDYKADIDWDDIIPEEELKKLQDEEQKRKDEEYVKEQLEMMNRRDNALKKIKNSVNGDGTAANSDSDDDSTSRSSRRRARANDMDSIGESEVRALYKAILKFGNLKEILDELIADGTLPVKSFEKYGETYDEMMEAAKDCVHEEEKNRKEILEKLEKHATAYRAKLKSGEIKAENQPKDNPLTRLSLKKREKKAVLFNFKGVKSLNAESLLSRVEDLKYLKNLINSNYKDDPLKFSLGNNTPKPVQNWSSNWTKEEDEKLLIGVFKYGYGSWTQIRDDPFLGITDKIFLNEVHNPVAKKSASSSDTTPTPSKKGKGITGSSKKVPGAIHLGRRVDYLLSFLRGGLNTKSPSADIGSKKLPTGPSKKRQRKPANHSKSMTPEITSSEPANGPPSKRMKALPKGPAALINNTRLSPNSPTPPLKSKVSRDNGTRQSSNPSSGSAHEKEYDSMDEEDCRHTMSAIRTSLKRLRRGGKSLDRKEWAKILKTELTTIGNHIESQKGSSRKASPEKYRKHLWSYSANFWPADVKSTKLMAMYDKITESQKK

Sialic acid-binding Ig-like lectin 9 (Homo sapiens), sequence (Q9Y336 whole entry): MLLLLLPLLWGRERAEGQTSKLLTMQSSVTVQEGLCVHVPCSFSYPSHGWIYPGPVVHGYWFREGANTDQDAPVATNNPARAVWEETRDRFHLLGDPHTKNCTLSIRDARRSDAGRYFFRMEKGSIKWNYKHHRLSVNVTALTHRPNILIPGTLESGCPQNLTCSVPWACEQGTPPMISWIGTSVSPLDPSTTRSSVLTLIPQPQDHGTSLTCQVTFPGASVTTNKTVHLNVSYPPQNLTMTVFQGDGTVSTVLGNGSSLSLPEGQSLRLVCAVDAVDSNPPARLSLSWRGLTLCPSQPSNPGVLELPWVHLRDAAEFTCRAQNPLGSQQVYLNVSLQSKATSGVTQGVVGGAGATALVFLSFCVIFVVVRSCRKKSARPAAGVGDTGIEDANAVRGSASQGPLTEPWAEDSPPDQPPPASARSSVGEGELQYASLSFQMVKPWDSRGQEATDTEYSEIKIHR
Protein translocase subunit SecA (Escherichia coli (strain K12)), sequence (P10408 whole entry): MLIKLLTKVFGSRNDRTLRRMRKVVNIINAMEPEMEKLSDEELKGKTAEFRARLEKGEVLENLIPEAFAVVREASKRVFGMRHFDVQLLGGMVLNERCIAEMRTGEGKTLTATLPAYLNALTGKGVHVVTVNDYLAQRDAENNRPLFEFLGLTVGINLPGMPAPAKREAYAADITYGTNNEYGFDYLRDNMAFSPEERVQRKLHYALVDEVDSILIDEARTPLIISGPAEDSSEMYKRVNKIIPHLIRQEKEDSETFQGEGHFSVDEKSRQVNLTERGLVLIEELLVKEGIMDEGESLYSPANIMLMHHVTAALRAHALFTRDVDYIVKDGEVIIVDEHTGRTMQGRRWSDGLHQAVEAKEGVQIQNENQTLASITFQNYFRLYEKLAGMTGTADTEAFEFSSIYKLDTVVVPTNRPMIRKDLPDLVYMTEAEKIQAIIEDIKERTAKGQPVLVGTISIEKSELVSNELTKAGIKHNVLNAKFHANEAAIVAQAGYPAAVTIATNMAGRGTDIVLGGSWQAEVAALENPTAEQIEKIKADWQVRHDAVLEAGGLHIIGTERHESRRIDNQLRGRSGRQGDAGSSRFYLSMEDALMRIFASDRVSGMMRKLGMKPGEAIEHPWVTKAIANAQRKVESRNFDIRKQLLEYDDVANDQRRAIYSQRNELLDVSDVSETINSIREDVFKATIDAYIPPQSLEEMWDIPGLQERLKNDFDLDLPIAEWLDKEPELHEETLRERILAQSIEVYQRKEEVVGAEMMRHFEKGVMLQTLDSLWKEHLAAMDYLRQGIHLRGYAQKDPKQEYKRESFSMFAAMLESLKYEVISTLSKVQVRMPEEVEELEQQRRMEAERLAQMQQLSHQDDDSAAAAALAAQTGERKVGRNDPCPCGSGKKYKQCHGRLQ

Row | Structure (SMILES) | Percent Effect [1] [%] | Percent Effect [2] [%] | Percent Effect [3] [%] | Percent Effect (Trypanosoma cruzi) [%] | Percent Effect [4] [%] | Percent Effect [5] [%] | Percent Effect (Homo sapiens) [%] | Percent Effect [6] [%] | Percent Effect [7] [%] | Percent Effect [8] [%]
1 | CCC1=N[C@@]2(CC[C@@H]3CN(C(=O)NCc4ccccc4)C[C@@H]32)C(=O)N1 | -4.85 | 3.9 | -3.04 | 1.66 | -4.86 | 4.33 | -16.6 | 5.79 | 5.13 | -0.556
2 | Cc1cnn(CC2CCCN2CC(=O)Nc2nc(C)cs2)c1 (stereo not given) | -2 | 7.79 | 11.1 | 0.746 | 5.12 | -1.4 | 2.04 | 12.8 | 21.2 | -5.41
3 | Cc1nn(C)cc1-c1cc(C(F)(F)F)c2c(C)nn(CC(=O)O)c2n1 | 0.552 | 14.7 | -7.53 | -2.56 | -0.885 | 7.72 | 24.1 | -1.06 | 0 | -17.3
4 | CN(Cc1ccc2c(c1)OCCO2)C(=O)Cn1cccnc1=O | -4.28 | 10.7 | -2.28 | 3.41 | 1.33 | 16 | 6.87 | 6.84 | 12.8 | -8.2
5 | COCCc1noc(CN2CCCC2c2c(C)nn(C)c2C)n1 (stereo not given) | -3.14 | 0 | 5.73 | 5.22 | -0.887 | 3.14 | -16.4 | 1.58 | 2.56 | -6.66
6 | COc1ccc(C(C)NC(=O)Cn2ccc(=O)n(C)c2=O)cc1OC (stereo not given) | -2.49 | 7.79 | 11 | -2.8 | 3.48 | 9.65 | 17.1 | 8.82 | 18.8 | -4.91
7 | CC(NC(=O)N1CCN(CCc2ccccc2)CC1)c1nncn1C (stereo not given) | -5.57 | 5.33 | 0.0136 | 3.41 | 0.444 | 7.55 | 13.6 | 2.63 | -20.5 | -8.2
8 | COc1ccccc1NC(=O)CSC1CCc2ccccc2NC1=O (stereo not given) | -4.52 | 13.5 | 8.46 | 4.17 | 17.1 | 18.3 | 13 | 5.85 | 17.1 | -4.97
9 | O=C(Cc1cccnc1)N1CCC(OCc2ccccc2)CC1 | -7.08 | -8.11 | 3 | -2.42 | -0.35 | 13.2 | 24.2 | 6.92 | 19.5 | 101
10 | CCOCC1CN(Cc2ccc(OC)cc2)Cc2nn(C)cc21 (stereo not given) | -9.46 | 3.9 | 2.27 | -1.46 | 0.405 | 9.62 | 15.7 | 2.63 | 2.56 | 0.496
11 | Cn1c(Cn2cccn2)nnc1C1CCCN(c2ccncc2F)C1 (stereo not given) | -3.83 | 10.8 | 2.04 | -2.62 | 0.35 | 12 | 27.1 | 2.66 | 12.2 | 0.18
12 | Cn1nc2c(cc1=O)CN(Cc1nnc(C3CC3)o1)CC2 | -3.12 | 51.3 | -13.6 | -6.29 | 0.41 | 6.91 | 36.5 | -11 | -6.02 | -6.1
13 | c1ncn(CC2CN(Cc3noc(C4CC4)n3)CCO2)n1 (stereo not given) | -7.36 | 2.67 | 2.48 | -1 | -3.55 | -1.1 | 15.2 | -1.58 | 0 | -8.55
14 | Cc1nc(C)n(CC2CCCN2Cc2cn(-c3ccccc3)nn2)n1 (stereo not given) | -2.72 | -2.67 | 1.09 | -1 | -1.77 | 2.97 | -1.44 | 3.68 | 0 | -6.83
15 | CCNC(=O)c1ccc(CNCc2c(C)nn(C)c2N(C)C)cc1 | -4.63 | 21.3 | 1.18 | 5.62 | -0.444 | 22.3 | 2.98 | 4.74 | 12.8 | -11.6
16 | Cc1nn(C)cc1CCC(=O)N1CCCC(n2cncn2)C1 (stereo not given) | -2.9 | 2.67 | 3.45 | 1.21 | 7.98 | 2.97 | -4 | 3.68 | 10.3 | -4.09
17 | Cc1cccnc1CN(C)CC1(O)CCCN(CC2CCCCC2)C1=O (stereo not given) | -5.13 | -2.7 | 19.5 | 6.69 | 5.94 | 9.76 | 23 | 13.3 | 17.1 | -2.65
18 | COCCN1CCCC12CCN(C(=O)CC1CCCC1)CC2 | -1.94 | -3.9 | 0.315 | 2.44 | 0 | -0.0858 | 16.7 | 5.8 | 12.5 | -2.58
19 | CN(C)[C@@H]1CN(Cc2ccoc2)C[C@@H]2CCCO[C@@H]21 | 0.454 | -11.7 | 0.192 | -1.46 | -1.62 | 5.74 | -2.15 | 0.526 | -2.56 | -1.39
20 | Cc1ccc(C(O)CNCCn2cccn2)cc1C (stereo not given) | -4.43 | 2.67 | 5.78 | 0.803 | 1.33 | 2.97 | 4.85 | 3.68 | 7.69 | -8.09
21 | CCN1CCn2nc(CCC(=O)N3CCCC3)cc2C1 | -6.01 | 2.7 | 0.796 | -3.98 | 0.35 | 19 | 8.04 | 5.85 | 14.6 | -5.3
22 | NC(=O)c1cc(C2CCCN(CCCOc3ccccc3)C2)n[nH]1 (stereo not given) | 1.07 | -15.4 | 18.7 | -0.282 | 6.15 | 1.79 | 0.734 | 1.44 | -1.21 | -4.36
23 | Cc1noc(C2CCN(Cc3cc(=O)n(C)c(=O)n3C)CC2)n1 | -4.76 | 16 | 3.89 | 0.602 | 0 | 13.2 | 15.2 | 3.68 | 12.8 | -9.16
24 | O=S(=O)(c1ccccc1)N1CCCCC1c1cc[nH]n1 (stereo not given) | -1.23 | 9.33 | -5.11 | -6.71 | -1.77 | 13.5 | 19.2 | -3.17 | 0 | -28
